Measurements as given in PubChem BioAssay AID1159580 (chemical genetic matrix, 2015).
The whole screen tested about 5,500 compounds, of which about 2,000 (36%) were called active. About 18% were inconclusive and are not listed. Rule as the data show it: active = normalized growth mostly below about 0.91 (no sharp cut-off); inconclusive = no clear call, values can overlap the other calls; inactive = mostly above about 0.92. This is one part of the list.

Test: chemical genetic growth profiling, strain panel (AID 1159580);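 also: tested at 20 µM; growth read once vehicle control cultures reached saturation at 30 °C; 1 = growth at the plate median or of vehicle wells; lower values mean less growth of the strain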
Settings: S. cerevisiae deletion strains, growth OD
[1] = locus YAL013W, strain DEP1, stronger effect = lower value
[2] = locus YBR229C, strain ROT2, stronger effect = lower value
[3] = locus YDL101C, strain DUN1, stronger effect = lower value
[4] = locus YDR150W, strain NUM1, stronger effect = lower value
[5] = locus YEL061C, strain CIN8, stronger effect = lower value
[6] = locus YGR078C, strain PAC10, stronger effect = lower value
[7] = locus YHR030C, strain SLT2, stronger effect = lower value
[8] = locus YHR087W, strain rtc3, stronger effect = lower value
[9] = locus YJL187C, strain SWE1, stronger effect = lower value
[10] = locus YJR043C, strain POL32, stronger effect = lower value
[11] = locus YJR075W, strain HOC1, stronger effect = lower value
[12] = locus YLR039C, strain RIC1, stronger effect = lower value
[13] = locus YLR058C, strain SHM2 (second series), stronger effect = lower value
[14] = locus YLR085C, strain ARP6, stronger effect = lower value
[15] = locus YLR262C, strain YPT6, stronger effect = lower value
[16] = locus YML094W, strain GIM5, stronger effect = lower value
[17] = locus YMR219W, strain ESC1, stronger effect = lower value
[18] = locus YMR263W, strain SAP30, stronger effect = lower value
[19] = locus YNL153C, strain GIM3, stronger effect = lower value
[20] = locus YNL298W, strain CLA4 (second series), stronger effect = lower value
[21] = locus YNL322C, strain KRE1, stronger effect = lower value
[22] = locus YNR030W, strain Alg12, stronger effect = lower value
[23] = locus YOL006C, strain TOP1, stronger effect = lower value
[24] = locus YPL055C, strain LGE1, stronger effect = lower value
[25] = locus YPL241C, strain CIN2, stronger effect = lower value
[26] = locus YPR135W, strain CTF4, stronger effect = lower value

Measured: normalized growth

COc1cc(C=Nc2ccc(F)cc2)cc(OC)c1OC
inactive: [1] 0.995 | [2] 0.978 | [3] 1 | [4] 0.896 | [5] 0.986 | [6] 1 | [7] 1.02 | [8] 1.01 | [9] 0.998 | [10] 1.01 | [11] 0.954 | locus YKL190W, strain CNB1, stronger effect = lower value 0.98 | [12] 0.983 | [13] 1.02 | [14] 0.965 | [15] 0.98 | [16] 0.988 | [17] 0.985 | [18] 1.01 | locus YMR307W, strain GAS1, stronger effect = lower value 0.938 | [19] 1.01 | [20] 1 | [21] 0.979 | [22] 0.979 | [23] 1 | [24] 1.02 | [25] 0.997 | [26] 1.11

COc1cc(/C=N\NC(=S)NC2CC3CCC2C3)cc(OC)c1OC (stereo unspecified)
inactive: [1] 0.985 | [2] 1.01 | [3] 1 | [4] 0.998 | [5] 0.994 | [6] 1 | locus YGR229C, strain SMI1, stronger effect = lower value 1 | [7] 0.816 | [8] 1.03 | [9] 0.996 | [10] 1.02 | [11] 1.05 | [12] 0.97 | [13] 1.02 | [15] 1.05 | [16] 0.913 | [17] 1.02 | [18] 0.975 | [19] 1.01 | [20] 0.889 | [21] 1.01 | [22] 0.92 | [24] 0.923 | [25] 0.898 | [26] 0.843
active: [14] 0.653 | [23] 0.51

S=C(N/N=C\c1cccs1)NC1CC2CCC1C2 (stereo unspecified)
active: [7] 0.763 | locus YLR113W, strain HOG1, stronger effect = lower value 0.788 | locus YPL256C, strain CLN2, stronger effect = lower value 0.736
inactive: locus YAR019C, strain CDC15, stronger effect = lower value 0.943 | locus YBL105C, strain PKC1, stronger effect = lower value 0.94 | locus YBR135W, strain CKS1, stronger effect = lower value 0.959 | locus YBR136W, strain MEC1, stronger effect = lower value 0.95 | locus YBR160W, strain CDC28, stronger effect = lower value 0.954 | locus YDL017W, strain CDC7, stronger effect = lower value 0.941 | locus YDL028C, strain MPS1, stronger effect = lower value 0.958 | [3] 0.952 | locus YDL108W, strain KIN28, stronger effect = lower value 0.951 | locus YDL132W, strain cdc53, stronger effect = lower value 0.96 | locus YDL214C, strain PRR2, stronger effect = lower value 0.913 | locus YDR052C, strain DBF4, stronger effect = lower value 0.945 | locus YDR054C, strain cdc34, stronger effect = lower value 0.928 | locus YDR226W, strain ADK1, stronger effect = lower value 0.937 | locus YDR477W, strain SNF1, stronger effect = lower value 0.91 | locus YER123W, strain YCK3, stronger effect = lower value 0.938 | locus YER133W, strain GLC7, stronger effect = lower value 0.905 | locus YFL009W, strain cdc4, stronger effect = lower value 0.934 | locus YFL029C, strain CAK1, stronger effect = lower value 0.94 | locus YFR003C, strain YPI1, stronger effect = lower value 0.951 | locus YFR019W, strain FAB1, stronger effect = lower value 0.956 | locus YFR028C, strain CDC14, stronger effect = lower value 0.944 | locus YGR040W, strain KSS1, stronger effect = lower value 0.909 | locus YGR052W, strain FMP48, stronger effect = lower value 0.921 | locus YGR092W, strain DBF2, stronger effect = lower value 0.794 | locus YHR079C, strain IRE1, stronger effect = lower value 0.75 | locus YHR082C, strain KSP1, stronger effect = lower value 0.898 | locus YHR205W, strain SCH9, stronger effect = lower value 0.732 | locus YIL147C, strain SLN1, stronger effect = lower value 0.956 | locus YJL095W, strain BCK1, stronger effect = lower value 0.89 | locus YJL128C, strain PBS2, stronger effect = lower value 0.957 | locus YJL157C, strain FAR1, stronger effect = lower value 0.885 | locus YJR016C, strain ILV3, stronger effect = lower value 0.945 | locus YJR066W, strain TOR1 (second series), stronger effect = lower value 0.87 | locus YJR066W, strain TOR1, stronger effect = lower value 0.908 | locus YKL048C, strain ELM1, stronger effect = lower value 0.934 | locus YKL067W, strain YNK1, stronger effect = lower value 0.95 | locus YKL101W, strain HSL1, stronger effect = lower value 0.949 | locus YKL193C, strain SDS22, stronger effect = lower value 0.947 | locus YKL203C, strain TOR2, stronger effect = lower value 0.978 | locus YLR133W, strain CKI1, stronger effect = lower value 0.913 | locus YLR403W, strain SFP1, stronger effect = lower value 0.787 | locus YML070W, strain DAK1, stronger effect = lower value 0.927 | locus YMR001C, strain CDC5, stronger effect = lower value 0.944 | locus YMR205C, strain PFK2 (second series), stronger effect = lower value 0.946 | locus YMR277W, strain FCP1, stronger effect = lower value 0.946 | locus YNL006W, strain LST8, stronger effect = lower value 0.957 | locus YNL020C, strain ARK1, stronger effect = lower value 0.918 | locus YNL161W, strain CBK1, stronger effect = lower value 0.936 | locus YNL183C, strain NPR1, stronger effect = lower value 0.967 | locus YNL207W, strain RIO2, stronger effect = lower value 0.929 | locus YNL222W, strain SSU72, stronger effect = lower value 0.936 | locus YNL307C, strain MCK1 (second series), stronger effect = lower value 0.842 | locus YOL078W, strain AVO1, stronger effect = lower value 0.939 | locus YOL136C, strain PFK27, stronger effect = lower value 0.881 | locus YOR061W, strain CKA2, stronger effect = lower value 0.948 | locus YOR119C, strain RIO1, stronger effect = lower value 1.01 | locus YOR231W, strain MKK1, stronger effect = lower value 0.935 | locus YOR329C, strain SCD5, stronger effect = lower value 0.949 | locus YPL031C, strain PHO85, stronger effect = lower value 0.879 | locus YPL153C, strain RAD53, stronger effect = lower value 0.88 | locus YPL204W, strain HRR25, stronger effect = lower value 0.842 | locus YPL209C, strain IPL1, stronger effect = lower value 0.943 | locus YPR025C, strain CCL1, stronger effect = lower value 0.959 | locus YPR106W, strain ISR1, stronger effect = lower value 0.953 | locus YPR111W, strain DBF20, stronger effect = lower value 0.953 | strain NNK1, stronger effect = lower value 0.947 | strain TSCII, stronger effect = lower value 0.932
